The values that follow come from PubChem BioAssay (NCATS).

Activity calls are given as the source filed them. A call without a number means that no potency is given here. The call rests on the fitted dose curve; in most records, active means well fitted inhibition curve with a large enough effect; inconclusive means small, poorly fitted or top-dose-only effect; inactive means flat fitted curve, though single readings scatter.

This assay concerns the target Luciferin 4-monooxygenase (Photinus pyralis) (UniProt P08659). The assay can be described thus: Primary firefly luciferase (FLuc) qHTS assay for identification of artifact compounds. (AID 1845220). Further: nearly all actives have a fitted effect of over 60% in size. The conditions noted are these: purified firefly luciferase, luminescence, 5 min; series mostly up to 54.1 µM. A digest of the protocol:
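In this counter-screen for luciferase artifacts, test compounds met substrate (10 uM each luciferin and ATP) before 10 nM enzyme started the reaction. Light output was measured 5 min later.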
In general terms: In qHTS, concentration-response curves come from the screen itself.
For the molecule `C=C1CCC2C(C)(C)CC(=O)CC2(C)C1CCC(C)CCOC(C)=O` (stereo not drawn), the Potency entry is “inactive”.

As to `COc1c2c(c(C)c3c1C(=O)OC3)O[C@@]1(C)C[C@@H](O)[C@]34O[C@](OC)(CC[C@]3(C)[C@H]1C2)OC4(C)C`, the Potency result is “inactive”. Take `COc1c(C)c(C(=O)c2ccc(N)c(C(=O)O)c2)n2ccccc12`: the Potency entry was “inactive”. On the same count and under the same terms, with `CC[C@H]1OC(=O)[C@H](C)[C@@H](OC2C[C@@](C)(OC)[C@@H](O)[C@H](C)O2)[C@H](C)[C@@H](OC2O[C@H](C)C[C@H](NC)[C@H]2O)[C@](C)(O)C[C@@H](C)CN(C)[C@H](C)[C@@H](O)[C@]1(C)O` (stereo partly drawn) the entry was “inactive”; with `C=CC1C(O[C@@H]2O[C@H](CO)[C@@H](O)[C@H](O)[C@H]2O)OC=C(C(=O)OC)C1Cc1nccc2c1[nH]c1ccccc12` (stereo partly drawn), “inactive”; with `CCC(=O)O[C@]1(C(=O)CCl)[C@@H](C)C[C@H]2[C@@H]3C[C@H](F)C4=CC(=O)C=C[C@]4(C)[C@@]3(F)[C@@H](O)C[C@@]21C`, “inactive”. Still for that read-out and setting: with `CC1=CC(=O)OC(C)(CC(C)(O)C(=O)O)C1` (stereo not drawn) the entry was “inactive”. As to `CC1(CO)CC[C@]2(C(=O)O[C@@H]3O[C@H](CO)[C@@H](O)[C@H](O)[C@H]3O)CC[C@]3(C)C(=CCC4[C@@]5(C)CC[C@H](O[C@@H]6O[C@H](C(=O)O)[C@@H](O)[C@H](O)[C@H]6O)C(C)(C)C5CC[C@]43C)C2C1` (stereo partly drawn), the activity change, negative = inhibition is -2.66% [at 11.6 µM] (inactive). For `COCC(=O)N1CCc2cc(-c3csc(NC(=O)c4cc(OC)cc(OC)c4)n3)ccc21`, the Potency result is “inactive”. On the same count and under the same terms, with `COC(=O)[C@]12C(=O)C(C)=C(O)[C@@]1(C)C(C)=CC1[C@@]34CC[C@@H](OC(C)=O)C(C)(C)C3[C@H](C[C@]12C)OC4=O` (stereo partly drawn) the entry was “inactive”; with `CC1(C)CC(=O)N(CCCCN2CCN(c3ncccn3)CC2)C(=O)C1`, “inactive”; with `CC(CO[C@@H]1O[C@H](COC(=O)/C=C/c2ccc(O)c(O)c2)[C@@H](O)[C@H](O)[C@H]1O)C1(O)COC(=O)C1` (stereo partly drawn), “inactive”.

As to `CNC(=O)c1ccc2cc([C@@]3(O)CCn4cncc43)ccc2c1`, the Potency result was “inactive”. On the same count and under the same terms, with `CCOC(=O)c1ccc(N(C)c2csc(-c3ccccc3)n2)cc1` the entry was “inactive”. Take `C=C1[C@@H]2CC[C@@]3(C)[C@H](c4ccoc4)OC(=O)C[C@]13O[C@H]1CC(=O)C(C)(C)[C@H](CC(=O)OC)[C@]12C`: the Potency result is “inactive”. In the case of `Cc1coc2c1CC1OC1(C)CCC1OC1(C)C2` (stereo not drawn), the Potency result is “inactive”. The same measure, in the same setting: under `CC12CCC3c4ccc(O)cc4CCC3C1CCC2OC1OC(C(=O)O)C(O)C(O)C1O` (stereo not drawn) stands “inactive”.

As to `CCOc1ccc(-c2ccc(Cn3c(CC(C)(C)C(=O)O)c(SC(C)(C)C)c4cc(OCc5ccc(C)cn5)ccc43)cc2)cn1`, the Potency result was “inactive”. Same read-out and setting: under `CC1=CC(=O)C[C@H]2[C@@H]1CC[C@@H](C)[C@]21CO[C@H](c2ccoc2)C1=O` stands “inactive”. For the molecule `C/C=C(\C)C(=O)O[C@@H](C)[C@H]1CC[C@]2(O)C3CCC4C[C@@H](OC5CC(OC)C(OC6CC(OC)C(OC7CC(OC)C(OC8OC(C)C(OC9OC(CO)C(O)C(O)C9O)C(OC)C8O)C(C)O7)C(C)O6)C(C)O5)CC[C@]4(C)C3[C@H](O)[C@@H](O)[C@]12C` (stereo partly drawn), the outcome was “inactive [at 11.6 µM]”. For `CC1(C)CCC(C)(C)c2cc([C@@H](O)C(=O)Nc3ccc(C(=O)O)cc3F)ccc21`, the Potency entry is “inactive”. In the case of `CC(CCC1(O)OC2CC3C4CCC5CC(O[C@@H]6O[C@H](CO)[C@@H](O)[C@H](O)[C@H]6O[C@@H]6OC[C@@H](O)[C@H](O)[C@H]6O)C(O)CC5(C)C4CCC3(C)C2C1C)CO[C@@H]1O[C@H](CO)[C@@H](O)[C@H](O)[C@H]1O` (stereo partly drawn), the activity change, negative = inhibition is 1.24% [at 11.6 µM] (inactive). `C[C@]12CCC(=O)C=C1[C@@H](O)C[C@@H]1[C@@H]2[C@@H](O)C[C@@]2(C)[C@H]1CC[C@]2(O)C(=O)CO`: the Potency entry was “inactive”. Regarding `CC1=C2C3OC(=O)C(C)C3(O)CCC2(C)CCC1=O` (stereo not drawn), the Potency result is “inactive”. Turning to `C[C@@H]1CC[C@]2(C(=O)O)CC[C@]3(C(=O)O)C(=CCC4[C@@]5(C)CC[C@H](O[C@@H]6O[C@@H](C)[C@H](O[C@@H]7O[C@H](CO)[C@@H](O)[C@H](O)[C@H]7O)[C@@H](O)[C@H]6O)C(C)(C)C5CC[C@]43C)C2[C@H]1C` (stereo partly drawn), the Potency entry was “inactive”. `CC(=O)OC1C=C(C(=O)O)C2(CO)CCC(C)C(C)(CCc3ccoc3)C2C1` (stereo not drawn): the Potency result is “inactive”. For the molecule `CC1CCC2(C)C(CC(O)C(O)C23CO3)C1(C)CCC1=CC(O)OC1=O` (stereo not drawn), the Potency result was “inactive”. Same read-out and setting: with `O=c1ccn(C2OC(CO)C(O)C2O)c(=O)[nH]1` (stereo not drawn) the entry was “inactive”. On the same count and under the same terms, with `NCCCC[C@H](NC(=O)[C@@H]1Cc2ccccc2CN1C(=O)CCC(=O)c1ccccc1)C(=O)NCC(c1ccccc1)c1ccccc1` the entry was “inactive”; with `C=C1C(OC(C)=O)C(=O)C2C(C)(C)C(OC(C)=O)CCC2(C)C1CC(OC(C)=O)/C(C)=C/COC(C)=O` (stereo not drawn), “inactive”. The same measure, in the same setting: with `CC1CCC2C(C)(C)C(O)CCC2(C)C12Cc1c(O)cc3c(c1O2)C(N)=NC3` (stereo not drawn) the entry was “inactive”; with `CC(C)=CCC[C@](C)(O[C@@H]1O[C@H](CO[C@@H]2OC[C@@H](O)[C@H](O)[C@H]2O)[C@@H](O)[C@H](O)[C@H]1O)[C@H]1CC[C@]2(C)[C@@H]1[C@H](O)C[C@@H]1[C@@]3(C)CC[C@H](O[C@@H]4O[C@H](CO)[C@@H](O)[C@H](O)[C@H]4O[C@@H]4O[C@H](CO)[C@@H](O)[C@H](O)[C@H]4O)C(C)(C)[C@@H]3CC[C@]12C`, “inactive”; with `CC1CCC2(C(=O)OC3OC(CO)C(O)C(O)C3O)CCC3(C(=O)O)C(=CCC4C5(C)CCC(OC6OC(C)C(O)C(O)C6O)C(C)(C)C5CCC43C)C2C1C` (stereo not drawn), “inactive”. Turning to `COc1cc(/C=C/C(=O)OC2[C@H](O)CC(O)(C(=O)O)C[C@H]2O)ccc1O` (stereo partly drawn), the Potency result is “inactive”. On to `CC1(C)C(O)CCC2(C)C1C(O)C=C1COC(=O)C12O` (stereo not drawn), for which the Potency entry is “inactive”.

Consider `CC(C)C(=O)O[C@@H]1[C@@H](O)[C@@H](O[C@H]2O[C@H](CO)[C@@H](O)[C@H](O)[C@H]2O)O[C@H](CO)[C@H]1O`, for which the Potency entry is “inactive”. The same measure, in the same setting: with `CCC(C)(O)C(O)C(=O)OCc1ccc(O[C@@H]2O[C@H](CO)[C@@H](O)[C@H](O)[C@H]2O)c(OC)c1` (stereo partly drawn) the entry was “inactive”; with `CC1=C(C)C(=O)OC(C(C)(O)C2CCC3C4CC=C5CC(OC6OC(COC7OC(CO)C(O)C(O)C7O)C(O)C(O)C6O)CC(O)C5(C)C4CCC32C)C1` (stereo not drawn), “inactive”.
